Screens (PubChem BioAssay)
Shown are actives, neighbours in structure and some others; about 21% of the full set was active somewhere.
Pf growth 96h: P. falciparum growth inhibition at 96 hour, primary screen for plastid delayed-death inhibitors. AID 504834. Potency, µM (doses to about 28.7 µM), inactives show at the top dose activity change, negative = inhibition, usual class: inhibitors. hit rate 6.9% among 320,000. P. falciparum luciferase reporter growth, 96 h; note: potency is the fitted concentration of half-maximal effect; % is set by controls: 0 for no effect and ±100 for the full control effect
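Parasite growth measured via integrated firefly luciferase reporter in P. falciparum. Infected erythrocytes at 2% hematocrit, 0.05% parasitemia final were treated 96 hours at 37 C under 5% CO2, and luminescence was read.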
Pf growth 48h: inhibits P. falciparum growth in the first generation, 48 h; hit rate 5.9% among 310,000; P. falciparum luciferase growth in erythrocytes, 48 h; Potency, µM (titrated, usually from 28.7 µM), inactives show at the top dose activity change, negative = inhibition, hits mostly inhibitors; AID 504832; note: potency is the fitted concentration of half-maximal effect; % is set by controls: 0 for no effect and ±100 for the full control effect
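A one-generation exposure of luciferase-tagged malaria parasites in RPMI 1640/Albumax erythrocyte culture, 37 C and 5% CO2. Inhibition is inferred from decreased luminescence after adding detection reagent.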
AMA1-RON2 inh: inhibitors of Plasmodium falciparum AMA1-RON2 interaction; AlphaScreen AMA1-biotinylated RON2 peptide binding; Potency, µM (doses to about 58.2 µM), inactives show at the top dose activity change, negative = inhibition, actives largely listed as inhibitors; hit rate 0.2% among 360,000; AID 720542;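 note: potency is the fitted concentration of half-maximal effect; 0% = vehicle wells and -100% = peptide control; nearly all actives have a fitted effect of over 45% in size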
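AMA1 (3D7) with his tag at 25 nM final met compounds first, then biotinylated RON2 peptide at 25 nM; detection used donor plus acceptor beads, 10 µg/mL apiece, read by AlphaScreen after 30 min at room temperature.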
Shiga inhibitor: Shiga toxin inhibition | Vero cells, Shiga toxin protein synthesis inhibition reporter | inhibition, % at 38.7 µM | hit rate 9.2% among 290,000 | AID 2315; in the data active = inhibition mostly above about 28%, no sharp cut-off; inactive = mostly below about 43%; note: 0% is about no effect
Cycloheximide cs: counter-screen for Shiga toxin inhibitors: cycloheximide protein synthesis inhibition | cell reporter, cycloheximide protein synthesis inhibition counterscreen | max response, % | hit rate 12% among 300,000; in the data active = max response mostly above about 13%, no sharp cut-off; inactive = mostly below about 14%; note: read at 38.3 µM for the half of the compounds with a filed dose; 0% is about no effect
HCV inh: HCV inhibition; Huh7.5.1 HCVcc-Cre infection, luciferase reporter, 44 h; Potency, µM (doses to about 41.8 µM), inactives show top-dose activity change, negative = inhibition, hits mostly inhibitors; hit rate 3.4% among 340,000; note: potency is the fitted concentration of half-maximal effect; % is set by controls: 0 for no effect and ±100 for the full control effect
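Seed cells (1,000/well) for 4 h; treat with compound and infect with HCVcc-Cre, moi about 0.5. Incubate 44 h, then detect luciferase activity.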
An asterisk follows results filed as active; ? = inconclusive; . = no result shown; [ ] = dose if it differs, or a comment. Unless noted, calls come from the whole dose curve; as a rule, active = well fitted curve in the direction sought with a large enough effect; inconclusive = small, poorly fitted or top-dose-only effect, or another doubt; inactive = no such curve, though single readings can be large; an effect the other way counts as inactive or inconclusive.

SMILES	Pf growth 96h	Pf growth 48h	AMA1-RON2 inh	Shiga inhibitor	Cycloheximide cs	HCV inh
COc1ccc2c(c1)C(C)=CC(C)(C)N2C(=O)CSc1nnc(-c2ccc(C)cc2)o1	-1.8%	9.28µM*	-9.8%	-8.1	1.1	?
O=C1Nc2ccccc2C1Cc1ccccn1 (centres undefined)	1.4%	0.3%	28.7%	-0.5	-2.5	-16.0%
C#CCSc1nnc(-c2sc(-c3ccccc3)nc2C)n1C	?	-9.0%	-0.7%	17.6	17.9*	-28.8%
CC(C)(C)C(=O)NC1CCN(S(C)(=O)=O)CC1	11.7µM*	-16.8%	-4.0%	-2.2	-1.6	1.5%
COC(=O)c1cccc(NC(=S)Nc2ccc(Cl)c(Cl)c2)c1	0.2%	6.2%	-1.5%	9.5	-1.3	?
COc1ccc2nc(NC(=O)c3cnccn3)sc2c1	.	29.7%	32.6%	119.0*	31.4*	10.8%
O=C(COc1ccccc1)Nc1ccc2c(c1)nc1n2CCSC1	34.3%[5.75 µM]	13.0%	32.6%	145.9	24.5*	-9.0%
COc1ccc(C(=O)Nc2nnc(Cc3ccc(OC)c(OC)c3)s2)cc1	0.0%	0.0%	-2.5%	20.4	11.1*	-14.1%
COc1ccc(N2C(=O)CC(N(CCc3ccc(OC)c(OC)c3)C(=S)Nc3ccccc3)C2=O)cc1 (centres undefined)	?	4.65µM*	2.2%	10.6	-1.6	1.5%
CC(=O)Nc1ccc(Nc2ncnc3c2cnn3-c2ccc(C)cc2C)cc1	276.3%	-7.4%	0.9%	12.8	5.7	17.1%
COc1ccccc1OCCCCNCCO	.	-3.5%	4.5%	-6.0	-3.3	0.4%
Cc1ccc2nc(Cl)c(CNCc3ccccc3)cc2c1	?	?	-10.6%	42.1	7.7	-16.8%
O=[N+]([O-])c1ccc(Oc2ccc(S(=O)(=O)N3CCCCC3)cc2)cc1	24.2%	-6.9%	-8.9%	-11.7	-1.6	?
COc1ccc(OC)c(NC2=C(Cl)C(=O)N(Cc3ccccc3)C2=O)c1	-13.2%	-25.4%	12.6µM*	16.9	7.1	-2.4%
Cc1nc(N2CCN(c3ccccc3)CC2)nc2c1C(=O)CC(C)C2 (centres undefined)	-5.7%	13.6%	-7.4%	-10.9	-2.1	11.2µM*
O=C(c1ccc(F)cc1)c1c[nH]c(C(=O)NCc2ccco2)c1	37.6%	25.5%	-1.8%	1.9	2.0	3.8%
CC1(C(=O)Nc2cccc3cccnc23)CCN1Cc1ccccc1OC(F)F (centres undefined)	.	.	85.0%	.	.	.
CCN(c1ccc2c(c1)OCO2)S(=O)(=O)c1cc2c(cc1Br)CCN2C(=O)C1CC1	.	.	-4.3%	.	.	?
Cc1cc(/C=C2/NC(=O)N(Cc3ccccc3F)C2=O)c(C)n1-c1ccccn1	?	9.28µM*	-9.8%	2.6	-1.5	-23.0%
CCC(C(=O)Nc1c(C)cccc1C)n1c(-c2ccc(=O)[nH]c2)nc2ccccc21 (centres undefined)	.	.	-7.5%	.	.	.
CC(C)(C)c1ccc(OCC(=O)O)cc1	24.5%	?	-0.7%	-17.1	-2.6	14.9%
COC(=O)CCCn1cc(CN2CC(N(C)C)CS2(=O)=O)nn1 (centres undefined)	.	.	-6.0%	.	.	.
Cc1ccc(NC2=NCCC2)cc1Cl	?	-4.8%	6.0%	-8.1	-2.1	1.8%
O=C(Cc1ccc(Cl)cc1)N1CCN(c2ccccc2)CC1	54.2%	2.3%[0.00184 µM]	-3.9%	62.5	31.1*	-3.6%
O=C(Nc1ccc(-c2nc3ccccc3o2)cc1)C1CCCO1 (centres undefined)	.	113.1%	-0.8%	73.4*	37.3*	-31.4%
SMILES	Pf growth 96h	Pf growth 48h	AMA1-RON2 inh	Shiga inhibitor	Cycloheximide cs	HCV inh
CN(C(=O)CC(NC(=O)c1ccccc1Cl)c1ccccc1)c1ccccc1 (centres undefined)	-29.2%	?	7.7%	-3.2	7.1	.
CC(C)(C)C(=O)Nc1ccc2oc(-c3cc(F)c(F)cc3Cl)nc2c1	.	-9.5%	6.5%	58.8	41.9*	?
COc1cccc2[nH]c(C(=O)NCc3ccccc3)cc12	-15.2%	.	-2.1%	-4.8	-1.8	?
Cc1ccn2cc(CNC(=O)c3cccs3)nc2c1	13.8%	6.6%	0.0%	-9.0	-2.7	-6.9%
CCOC(=O)/C=C(\C)Sc1cc(=O)oc2ccccc12	?	?	-15.0%	16.2	8.1	?
CC1(C(=O)NS(=O)(=O)c2cccc(Cl)c2)CCN1C(=O)c1ccccc1CCc1ccccc1 (centres undefined)	.	.	-8.9%	.	.	.
C=CCNC(=O)c1ccc(OC2CCN(S(=O)(=O)N(C)C)CC2)cc1	-0.1%	-9.4%	5.2%	95.4*	50.5*	-1.0%
CN(C)c1ccc(/C=C(/NC(=O)c2ccccc2)C(=O)N/N=C/c2ccc([N+](=O)[O-])c(O)c2)cc1	5.22µM*	13.1µM*	-16.6%	47.0*	52.3*	?
COc1ccc(NC(=O)Cn2nnc(-c3ccccc3NC(=O)c3cccs3)n2)cc1	?	1.85µM*	0.6%	-13.5	-1.6	?
CSCc1ccc(C(=O)NC2CC(C)(C)Cc3c2cnn3-c2ccc(F)cc2)o1 (centres undefined)	?	?	-10.3%	-2.3	28.0*	-11.7%
Clc1ccc(CCNc2ncnc3c2nnn3Cc2ccccc2)cc1	?	-12.2%	-0.5%	-2.8	-2.0	6.8%
COc1ccc2[nH]c(=O)c(CN(CCCN(C)C)C(=O)Nc3ccc(F)cc3)cc2c1	53.8%	13.1µM*	-1.1%	16.0	-3.2	?
CC1=C(C(=O)OCc2ccccc2)C(c2ccc(-c3ccccc3)cc2)NC(=O)N1CCCCCC(=O)O (centres undefined)	?	-23.5%	-13.5%	6.9	2.6	6.9%[8.37 µM]
CCC(CC)C(=O)N1N=C(c2ccc(NS(C)(=O)=O)cc2)CC1c1ccccc1 (centres undefined)	?	?	-7.7%	-12.2	-2.9	?
COc1ccc2nc(NC(=O)c3ccccc3F)sc2c1	?	141.4%	16.2%	55.7*	27.0*	?
COc1ccc(C(O)c2ncc(-c3ccccc3C)[nH]2)cc1 (centres undefined)	.	.	-8.6%	.	.	.
COc1ccc(Cn2c(=N)c(C(=O)NCC3CCCO3)cc3c(=O)n4ccccc4nc32)cc1 (centres undefined)	?	?	7.7%	-11.5	-1.7	-33.0%
N#Cc1nc(COc2ccccc2)oc1N1CCC(Cc2ccccc2)CC1	-1.3%	9.28µM*	?	-14.3	-3.7	-25.6%
O=C(NCCOc1ccccc1)c1cccc2c1C(=O)c1ccc(Cl)cc1S2(=O)=O	-2.1%	21.2%	-2.9%	.	.	10µM*
COC(=O)c1sccc1N/N=C/c1ccc(OC)c(OC)c1OC	-16.1%	65.2%	-19.8%	39.2*	46.7*	?
Cc1nc(NC(=O)C(C)(C)C)sc1C(=O)Cn1cc(-c2ccc(C(C)(C)C)cc2)nn1	.	.	8.9%	.	.	.
N#Cc1ccncc1Sc1ccc(Cl)cc1	-34.7%	?	30.1%	0.9	-5.2	27.6%
COc1ccc(OCc2cc(C(=O)NC(C)Cc3ccccn3)no2)c(Cl)c1 (centres undefined)	48.5%	?	1.8%	37.1*	34.7*	?
CN(C)/C=C1\SC(=S)N(c2ccc(F)cc2)C1=O	80.9%	?	9.7%	31.7	33.3*	-1.7%
